In the library only some 4.1% were active in any assay of this set; here they are far more common.
hcDAF-12 act: H. contortus DAF-12 nuclear receptor activators, primary screen, cell-based, luminescence, HEK293, lit1-tk-luc reporter; 370,000 compounds, 1.4% hits; HEK293 hcDAF-12 lit1-tk-luc reporter; 0% DMSO, 100% Δ7-dafachronic acid; activation, % at 6.8 µM;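 active = activation above the mean of all tested compounds plus 3 SD, cut at about 5.5% in these data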;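 also: 100% = response to 3 µM Δ7-dafachronic acid high control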
hgDAF-12 ag: H. glycines DAF-12 receptor agonists, primary screen, cell-based, luminescence, HEK293, GAL4 fusion, UAS-luciferase; Nuclear hormone receptor DAF-12 (Heterodera glycines), GAL4 fusion; HEK293 GAL4-hgDAF12 UAS-luciferase reporter, agonist luminescence; normalized to butyrate control; activation, % at 6.8 µM; 370,000 compounds, 1.8% hits;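 active = activation above a cutoff set at the mean of all screened compounds plus 3 SD, cut at about 10% in these data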;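 also: 0% = DMSO wells and 100% = sodium butyrate wells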
DAX1 inh-1: DAX1 (NR0B1) inhibitors, primary screen, cell-based, HEK293, Gal4-DAX1, luciferase luminescence; Nuclear receptor subfamily 0 group B member 1 (Homo sapiens), P51843; HEK293 Gal4-DAX1 luciferase reporter; inhibition, % at 6.75 µM; 340,000 compounds, 0.99% hits;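 active = inhibition above the mean over all tested compounds plus 3 SD, cut at about 4.2% in these data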;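 also: 0% = DAX1-transfected cells with DMSO and 100% = empty-vector control cells with DMSO; inhibition shows as a rise in luminescence from relieved DAX1 repression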
Target sequence (P51843 207-470 limits assumed): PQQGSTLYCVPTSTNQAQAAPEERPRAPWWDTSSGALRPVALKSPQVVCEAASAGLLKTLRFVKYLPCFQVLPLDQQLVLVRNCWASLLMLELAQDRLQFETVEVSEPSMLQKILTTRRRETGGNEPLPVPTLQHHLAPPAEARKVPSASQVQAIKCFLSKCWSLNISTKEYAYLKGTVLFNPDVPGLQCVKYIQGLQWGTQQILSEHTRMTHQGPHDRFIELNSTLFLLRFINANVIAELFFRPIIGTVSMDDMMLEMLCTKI
ssDAF-12 act: S. stercoralis DAF-12 nuclear receptor activators, primary screen, cell-based, luminescence, HEK293, GRIP1 co-expression, lit1-tk-luc. Nuclear hormone receptor DAF-12 (Strongyloides stercoralis). HEK293 ssDAF-12/GRIP1 lit1-tk-luc reporter; % of 3 µM dafachronic acid response. activation, % at 6.8 µM. 370,000 compounds, 1% hits. AID 652126, 2013;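 active = activation above the mean over all tested compounds plus 3 SD, cut at about 0.9% in these data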;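 also: 0% = DMSO-only wells and 100% = 3 µM delta7-dafachronic acid wells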
DAX1 inh-2: DAX1 (NR0B1) inhibitors on StAR promoter, primary screen, cell-based, luminescence, SF-1 (NR5A1), full-length DAX-1; HEK293T StAR-luciferase reporter, SF-1/DAX-1 repression relief; inhibition, % at 6.8 µM; 370,000 compounds, 1.1% hits; AID 652010, 2013;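 active = inhibition above the mean over all tested compounds plus 3 SD, cut at about 3.6% in these data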;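 also: 0% = DAX-1 cells with DMSO and 100% = cells lacking DAX-1 with DMSO; higher inhibition means more luminescence from relief of DAX-1 repression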
An asterisk follows results filed as active; nt = not tested or not shown.

SMILES	hcDAF-12 act	hgDAF-12 ag	DAX1 inh-1	ssDAF-12 act	DAX1 inh-2
Cn1c2ccc(CC(=O)O)cc2c2cc(CC(=O)O)ccc21	1.0	0.5	0.4	0.8	0.4
O=C(/C=C/c1ccccc1)Nc1cccnc1Cl	2.0	9.7	1.7	1.8*	1.8
O=C(Nc1ccccc1C(F)(F)F)c1cc2ccccc2o1	4.2	13.1*	5.2*	0.5	3.4
Cc1cc(C)n(-c2cc(N3CCOCC3)ncn2)n1	-1.9	-1.2	0.3	-0.7	-1.3
CCn1c(C)csc1=NC(=O)c1ccccc1O	6.3*	9.9	-0.5	0.0	1.1
CC(C)(C)NC(=O)Cn1c(SCC(=O)NC2CC2)nc2ccccc21	-0.8	-1.8	4.7*	-0.1	0.2
Cc1n[nH]c(=O)c2c(NC(=O)CSc3nn(-c4ccccc4)c(=S)s3)oc(C)c12	2.7	-1.4	1.0	1.1*	-0.6
CCc1cccc2c(C(C)c3ccccc3O)c[nH]c12 (centres undefined)	3.6	5.0	nt	2.2*	0.0
COC(=O)C1=CC[C@@H](NC(=O)OC(C)(C)C)[C@H](O)[C@H]1O[Si](C)(C)C(C)(C)C	1.5	-2.6	nt	-1.5	nt
Cc1ccc(/C=C/c2nnc(-c3cccc(C)c3)o2)cc1	2.1	7.4	1.6	-1.1	1.8
CCCCN(C)C(=O)CNc1nnnn1-c1ccccc1	0.8	0.5	nt	-1.4	1.1
O=C(Nc1ccc(-c2cn3ccccc3n2)cc1)c1ccco1	4.7	12.1*	1.7	0.1	4.3*
O=C(NC(Cc1c[nH]c2ccccc12)C(=O)O)/C(=C/c1ccc(F)cc1)NC(=O)c1ccccc1 (centres undefined)	5.5	1.9	2.2	0.9*	0.0
CC1=CCC(C(=O)O)C(C(=O)Nc2cccnc2)C1 (centres undefined)	2.1	1.8	2.8	1.7*	0.8
O=C(CNC(=O)c1ccccc1F)OCc1csc(-c2ccccc2)n1	0.0	3.0	-0.1	-0.6	1.8
COC(=O)c1cc(=O)nc(NN=C(C)C)s1	-0.5	3.5	nt	-0.9	-0.1
CCOc1ccc(C(=O)Nc2ncccc2Cl)cc1	1.9	11.2*	0.8	-0.3	1.5
C=CCn1c(COc2cccc3ccc(C)nc23)nnc1SCC(=O)OC	2.9	0.7	-0.4	0.9*	1.3
O=C(Cn1ncc(Cl)c(Cl)c1=O)c1ccc(Cl)cc1	0.1	-1.4	-0.7	-0.3	-0.7
Cc1cc2nn(-c3cccc4ccccc34)nc2cc1N	1.6	2.8	0.1	-0.4	0.1
O=C(Cc1sc(Nc2ccccc2)nc1-c1ccccc1)NCc1ccccn1	6.0*	10.9*	3.7	0.2	3.1
O=[N+]([O-])c1ccccc1-c1ccc(C(=S)N2CCN(c3ccccc3)CC2)o1	3.0	1.3	-0.8	1.7*	-0.2
Cc1c(/C=C/C(=O)c2ccccc2)cnn1C	0.5	5.2	3.6	-0.9	-0.1
O=[N+]([O-])c1ccc(NCc2ccncc2)cc1	-1.2	-1.3	4.6*	-1.3	-0.6
COc1ccccc1Nc1nc(-c2cccnc2)cs1	2.0	11.7*	0.6	1.2*	0.5
SMILES	hcDAF-12 act	hgDAF-12 ag	DAX1 inh-1	ssDAF-12 act	DAX1 inh-2
COC(=O)C1=C(C)N(C)C(=NCC2CC2)NC1c1cccc(Cl)c1 (centres undefined)	0.3	0.8	nt	-0.7	1.1
O=C(O)c1[nH]c2ccccc2c1NS(=O)(=O)c1ccc(F)cc1	4.8	5.1	1.2	0.7	0.3
CCNC(=O)N1CCN(c2ccc(N3CCN(Cc4ccccc4)[C@@H](C)C3)c(C)c2)[C@@H](C)C1	-2.6	-5.2	nt	-1.3	-1.7
CCOc1ccccc1NC(=O)c1cc2ccccc2o1	4.5	7.0	1.1	0.9*	0.3
c1ccc2sc(N3CCOCC3)nc2c1	0.6	3.7	0.8	-1.3	0.7
COC(=O)[C@]12C[C@H](CC(=O)NCCC(C)C)C(=O)N(Cc3ccco3)C1=C[C@H](COCc1ccccc1)O[C@@H]2C	0.7	6.7	nt	-1.4	-1.1
Cc1cccc(N2C(=O)c3cccc4c(N5CCCCC5)c([N+](=O)[O-])cc(c34)C2=O)c1C	1.6	-1.0	-1.2	-0.6	0.1
Cc1nc(/C=C/c2ccccc2)cc(/C=C/c2ccccc2)n1	1.2	2.0	1.9	-0.7	0.9
NC(=O)CSc1nnnn1-c1cccc(Cl)c1	-2.0	1.0	1.2	-1.3	-0.3
Nc1ccccc1-c1ccc(Cl)cc1	1.1	1.5	-0.8	-1.2	4.1*
CN(c1ccc(OCC(=O)OCC(=O)NC2CCCC2)cc1)S(=O)(=O)c1ccc2ccccc2c1	2.5	0.8	-0.1	1.2*	1.0
O=C(Oc1cccc2ccccc12)c1ccccc1	0.1	3.3	7.1*	-1.2	1.8
CSc1ncccc1C(=O)OCC(=O)c1cc(C)n(C)c1C	6.4*	4.1	4.3*	0.5	2.3
CC1CCCC(C)N1S(=O)(=O)c1ccc(Cl)cc1 (centres undefined)	-1.9	-1.1	4.7*	-1.7	0.0
CSc1cnn(CCC#N)c(=O)n1	6.0*	7.0	nt	1.2*	0.3
Cc1ccccc1Nc1nc(N)nc(COC(=O)c2cccn2C)n1	2.4	8.0	5.5*	0.3	2.7
Cc1noc(C)c1NC(=O)N(C)C[C@@H]1OCc2cn(nn2)CCCC(=O)N([C@@H](C)CO)C[C@H]1C	0.2	0.1	nt	-0.4	1.1
C[C@@H]1CN([C@@H](C)CO)C(=O)CCCn2cc(nn2)CO[C@H]1CN(C)C(=O)Nc1ccc2c(c1)OCO2	0.4	2.9	nt	-1.0	-0.2
Cc1c(Cc2c(C)n(C)n(-c3ccccc3)c2=O)c(=O)n(-c2ccccc2)n1C	0.5	1.4	0.6	0.2	0.1
O=C(NNc1nc2ccccc2nc1C(F)(F)F)c1ccccc1	-0.6	-0.8	-0.2	-1.0	0.0
Cc1cccc(/C=C/c2ccccc2)n1	4.6	10.8*	nt	0.4	2.1
COc1cccc(C(=O)N[C@H](C(=O)N2CCC[C@H]2C(=O)NC2CCCC2)C2CCCCC2)c1	-1.5	1.4	nt	-0.8	-0.9
COc1ccc(-c2cn(-c3cccc(C)c3)c(=O)[nH]2)cc1OC	-0.1	5.5	0.9	-1.2	2.3
Cc1nnc(NC(=O)CSc2nnc(C)n2Cc2ccccc2)s1	-2.0	-0.8	-0.2	-0.8	0.4
Cc1ccccc1N=C1NC(=O)/C(=C/c2cccnc2)S1	4.2	0.8	0.1	1.9*	-0.9
CCCC(=O)NC(=S)c1c(C)n(C)n(-c2ccccc2)c1=O	5.8*	-1.7	-0.2	0.4	0.6
COc1ccc(Cl)cc1-c1nc(N)nc(N(C)C)n1	-0.6	-1.8	-0.7	-1.9	-0.2

Assay outcomes: PubChem, The Scripps Research Institute Molecular Screening Center
